± gives the standard deviation.
Key:
[1] = tested on: MILI (PIWIL2) piRISC loaded with L1MC piRNA (26 nt); test: pre-steady-state target cleavage rate (min^-1); guide: L1MC piRNA 5'p-UAACUAAAUACUAUGCAAGCUGUAGG; higher = faster piRNA-guided slicing of the target; settings: auxiliary factor: 500 nM mouse GTSF1
Summary of the method: (§1)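 A transcribed, DNA-blocked target RNA library (0.1 nM) and 1 nM active affinity-purified piRISC bearing one synthetic guide were incubated in HEPES–potassium acetate buffer at 33 °C for 0–8 or 0–960 min, either with or without 500 nM GTSF1 partner protein. Uncleaved targets were sequenced, normalised to depth and to weakly complementary targets, and pooled over three trials, with k3 capped at 0.0001 min^-1. The pre-steady-state cleavage rate was derived with a burst-and-steady-state fit.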

[2] = tested on: EfPiwi piRISC loaded with L1MC piRNA (26 nt); test: pre-steady-state target cleavage rate (min^-1); auxiliary factor: 500 nM Ephydatia muelleri Gtsf1; guide: L1MC piRNA 5'p-UAACUAAAUACUAUGCAAGCUGUAGG; MIWI and MILI are mouse PIWI proteins and EfPiwi is from a freshwater sponge; tags in brackets are library labels; higher = faster piRNA-guided slicing of the target
Summary of the method: as §1

| Sequence | pre-steady-state target cleavage rate [1] | pre-steady-state target cleavage rate [2] |
| --- | --- | --- |
| UCCUGCUACAGCUUGCAUAGUAUAUAGAAA | 0.0314 ± 0.01 | 0.00298 ± 0.0025 |
| UCCUCCAUCAGCUUGCAUAGUAUUUAGAAA | 0.0615 ± 0.017 | 0.00539 ± 0.0026 |
| UCCUGCUACACCUUGCAUAGUAUUUUCAAA | 0.0765 ± 0.028 | 0.00244 ± 0.0022 |
| UCCUGGAUGAGCAUGCAUAGUAUUUAGAAA | 0.121 ± 0.025 | 0.00289 ± 0.0024 |
| UCCUGGUACUGCUUGCAUAGUAUUUUCAAA | 0.0112 ± 0.0064 | 0.00285 ± 0.0022 |
| UCCUGGAACACGAUGCAUAGUAUUUACAAA | 0.0623 ± 0.018 | 0.00408 ± 0.0037 |
| UCCUCCUACAGCUUGCUAUAGUAUUUAGUUA | 0.0206 ± 0.0064 | 0.00859 ± 0.0032 |
| UCCUCGUACAGCUUGCAUAGUAUUUAGAUA | 0.177 ± 0.025 | 0.00437 ± 0.0019 |
| UCCUGGAAGAGCUUGCAUAGUAUUUACAAA | 0.0536 ± 0.02 | 0.00396 ± 0.0018 |
| UCCUGGAUGAGCUAGCAUAGUAUUUAGAUA | 0.168 ± 0.028 | 0.00406 ± 0.002 |
| UCCUCCUACAGCUUGCAUAGAUUUUAGUAA | 0.0588 ± 0.015 | 0.00392 ± 0.0025 |
| UCCUGGUACAGCUUGCAUAGUAUUUAGCUUA | 0.204 ± 0.041 | 0.00493 ± 0.0023 |
| UCCUCCUACAGCUUGCAUAGUUUUUAGUAA | 0.0743 ± 0.015 | 0.005 ± 0.0022 |
| UCCUGGAACUGCUUGCAUAGUAUUUAGAAA | 0.103 ± 0.019 | 0.00485 ± 0.0026 |
| UCCUGGAUGAGCUUGCAUACUAUUUAGUAA | 0.00877 ± 0.0036 | 0.00227 ± 0.0018 |
| UCCUGGAUGUCCAUUGCAUAGUAUUUAGUUA | 0.127 ± 0.032 | 0.00326 ± 0.0022 |
| UCCUCCUACAGCUUGCAUAGUAUUUUGAUA | 0.112 ± 0.024 | 0.0044 ± 0.0029 |
| UCCUCCUAGUCCUUGCAUAGUAUUUAGAAA | 0.0654 ± 0.017 | 0.00217 ± 0.0013 |
| UCCUGGAACAGCUUGCAUAGUAUUAAGUAA | 0.0909 ± 0.024 | 0.00572 ± 0.0023 |
| UCCUGCAACAGCUUCCAUAGUAUUUAGUUA | 0.112 ± 0.03 | 0.00273 ± 0.0014 |
| UCCUGCUACAGCUUGCAUUGUAUUUAGAAA | 0.111 ± 0.03 | 0.00474 ± 0.0017 |
| UCCUGGUACAGCUUGCAUAGUAAUAAGUUA | 0.204 ± 0.033 | 0.00546 ± 0.0031 |
| UCCUCCUACAGCUUGCAUAGUUUUUAGAAA | 0.0703 ± 0.019 | 0.00527 ± 0.0024 |
| UCCUCCUACAGCUUCGAUAGUAUUUAGUAA | 0.217 ± 0.02 | 0.00413 ± 0.0021 |
| UCCUGGUACAGGUUGCAUAGUAUUUAGAUA | 0.195 ± 0.054 | 0.00271 ± 0.0024 |
| UCCUCCUACAGCUUGCAUAGAAUUUAGAAA | 0.0449 ± 0.015 | 0.00385 ± 0.0019 |
| UCCUGGAUGUGCUUGCAUAGUAUUUAGAAA | 0.0532 ± 0.013 | 0.00293 ± 0.0018 |
| UCCUGCUACAGCUUGCAGUAGUAUUUAGUUA | 0.00973 ± 0.0053 | 0.0051 ± 0.0024 |

| Sequence | pre-steady-state target cleavage rate [1] | pre-steady-state target cleavage rate [2] |
| --- | --- | --- |
| UCCUGGAACAGCUUGCAUAGUAUUUAAUUA | 0.102 ± 0.021 | 0.00345 ± 0.0024 |
| UCCUGGAACAGCUUGCAUAGUAUUUUCAUA | 0.0434 ± 0.013 | 0.00388 ± 0.002 |
| UCCUCCUACAGCUUGCAUAGUUAAUAGAAA | 0.00946 ± 0.0043 | 0.00366 ± 0.0031 |
| UCCUGGAUCACCUUGCAUAGUAUUUAGUAA | 0.247 ± 0.038 | 0.00344 ± 0.0031 |
| UCCUGGAACAGCAUCCAUAGUAUUUAGUUA | 0.195 ± 0.045 | 0.0025 ± 0.0021 |
| UCCUGGAUGAGCUUGCAAUAGUAUUUAGUUA | 0.00505 ± 0.0031 | 0.00597 ± 0.003 |
| UCCUGGAUCAGCUUGCAUAGUAUUUAUUA | 0.044 ± 0.011 | 0.0033 ± 0.0024 |
| UCCUCCUACAGCUUGCUUAGUAUUUAGAUA | 0.15 ± 0.018 | 0.00689 ± 0.0038 |
| UCCUGCAACAGCUUGCAUAGAAUUUAGUUA | 0.0925 ± 0.023 | 0.00434 ± 0.0021 |
| UCCUGGUACAGCUUGCAUAGUAUUUACAAA | 0.0693 ± 0.017 | 0.003 ± 0.002 |
| UCCUGCAUGAGCUUGCAUAGUAUUUACAAA | 0.0926 ± 0.026 | 0.00266 ± 0.0017 |
| UCCUGCUACAGCUUGCAUAGUAUUAAGAUA | 0.019 ± 0.0078 | 0.00501 ± 0.0016 |
| UCCUGCUACAGCUUGCAUAGUAUUGAGUUA | 0.114 ± 0.027 | 0.00424 ± 0.0019 |
| UCCUCCUAGUGCUUGCAUAGUAUUUAGUAA | 0.114 ± 0.019 | 0.00468 ± 0.002 |
| UCCUGCUACAGGUUGCAUAGUAUUUAGAAA | 0.0337 ± 0.011 | 0.00261 ± 0.0014 |
| UCCUCCUACAGCUUGCAAAGUAUUAAGUUA | 0.0872 ± 0.014 | 0.00696 ± 0.0033 |
| UCCUGGUACAGCUUGCAUAGUAAUUUGUUA | 0.18 ± 0.05 | 0.00282 ± 0.0025 |
| UCCUCCUACAGCUACGAUAGUAUUUAGUUA | 0.232 ± 0.015 | 0.00503 ± 0.0031 |
| UCCUCCUACUGCUUGCAUAGUAUUUAGUAA | 0.126 ± 0.017 | 0.00527 ± 0.0023 |
| UCCUGCUACAGCUUGCAUAGUAUAAUGUUA | 0.166 ± 0.022 | 0.00304 ± 0.002 |
| UCCUGGAUGAGCUUGCAUAGUAAUUAGAUA | 0.0197 ± 0.0088 | 0.00341 ± 0.0028 |
| UCCUGCUACAGCUUGCAUAGUAAAAAGUAA | 0.0283 ± 0.0099 | 0.00322 ± 0.0027 |
| UCCUGCUACAGCUUCCAUAGUAUUUAGUAA | 0.0172 ± 0.0082 | 0.00255 ± 0.0016 |
| UCCUGGAACAGCUUGCAUAGUAUAAAGUUA | 0.196 ± 0.029 | 0.00389 ± 0.0023 |
| UCCUGCUACAGCUUGCCAUAGUAUUUAGUUA | 0.128 ± 0.015 | 0.00382 ± 0.0023 |
| UCCUCCUACAGCUUGCAUAGUUUUUACUUA | 0.036 ± 0.0086 | 0.00304 ± 0.0026 |
| UCCUGCAACAGCUUGCAUAGUAUUUUGUUA | 0.179 ± 0.023 | 0.00469 ± 0.0013 |
